Screens: PubChem BioAssay, National Center for Advancing Translational Sciences (NCATS)
Sampled rows, rich in hits. Any-hit rate of the full collection: about 2.4%.
POLI inh = DNA polymerase iota (human) inhibition; Pol iota fluorescent replication assay, 10 min; Potency, µM (top dose mostly 115 µM), without a hit: top-dose activity, negative = inhibition, usual class: inhibitors; AID 588590; Q9UNA4; hit rate 1% among 390,000
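Fluorescent replication assay read twice, at 0 min and 10 min after adding 50 nM (final) substrate. Enzyme (10 nM) and compounds were first incubated 15 min at room temperature; enzyme-free buffer wells were negative controls.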
WRN helicase inh = blocks human WRN helicase | hit rate 0.46% among 360,000 | Q14191 | Potency, µM (top dose mostly 114 µM), for the others: top-dose activity change, negative = inhibition, hits mostly inhibitors | WRN helicase unwinding, fluorescent forked duplex, kinetic; further: on the % scale 0 is the no-effect control and ±100 the full control effect; nearly all actives have a fitted effect of over 55% in size
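Screening of the MLSMR collection measured strand separation of a quenched forked DNA duplex (100 nM) by 20 nM WRN with 2 mM ATP, all final. Compounds were preincubated with enzyme 15 min at room temperature.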
POLK inh = DNA polymerase kappa (human) inhibition | Q9UBT6 | purified Pol kappa, fluorescent DNA synthesis assay, 10 min | Potency, µM (doses to about 107 µM), inactives show top-dose activity, negative = inhibition, hits mostly inhibitors | hit rate 0.53% among 400,000 | AID 588579; further: on the % scale 0 is the no-effect control and ±100 the full control effect
Target sequence (Q9UBT6 whole entry, looked up): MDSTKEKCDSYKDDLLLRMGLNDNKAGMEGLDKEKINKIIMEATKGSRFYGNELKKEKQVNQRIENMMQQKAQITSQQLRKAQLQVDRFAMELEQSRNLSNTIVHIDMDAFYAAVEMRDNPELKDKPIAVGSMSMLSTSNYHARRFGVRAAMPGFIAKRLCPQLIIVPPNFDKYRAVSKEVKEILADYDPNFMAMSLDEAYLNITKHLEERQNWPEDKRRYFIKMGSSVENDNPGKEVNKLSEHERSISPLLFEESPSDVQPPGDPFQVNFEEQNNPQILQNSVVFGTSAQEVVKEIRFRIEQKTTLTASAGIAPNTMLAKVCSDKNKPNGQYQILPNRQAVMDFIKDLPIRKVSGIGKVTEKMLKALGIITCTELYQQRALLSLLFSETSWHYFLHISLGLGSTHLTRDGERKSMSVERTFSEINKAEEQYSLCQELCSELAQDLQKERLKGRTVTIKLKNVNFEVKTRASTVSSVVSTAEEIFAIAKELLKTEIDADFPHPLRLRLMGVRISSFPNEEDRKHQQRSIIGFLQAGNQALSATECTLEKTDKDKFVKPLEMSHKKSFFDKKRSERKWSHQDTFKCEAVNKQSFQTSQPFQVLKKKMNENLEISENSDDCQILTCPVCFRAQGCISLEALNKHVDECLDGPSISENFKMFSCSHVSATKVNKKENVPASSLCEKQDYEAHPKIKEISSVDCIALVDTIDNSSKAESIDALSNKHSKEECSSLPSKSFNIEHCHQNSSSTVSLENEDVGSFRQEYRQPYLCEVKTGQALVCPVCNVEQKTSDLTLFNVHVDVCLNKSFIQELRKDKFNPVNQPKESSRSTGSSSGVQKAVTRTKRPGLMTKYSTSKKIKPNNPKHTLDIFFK
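Readout: fluorescence, taken kinetically at 0 and 10 min. Conditions: 10 nM Pol kappa, 15 min RT compound preincubation, 50 nM substrate final. Controls: enzyme-free buffer wells.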
POLB inh = DNA polymerase beta (human) inhibition. P06746. Pol beta primer extension/strand displacement, fluorescence kinetic. Potency, µM (highest dose often 114 µM), inactives show at the highest dose activity change, negative = inhibition, most hits filed as inhibitors. hit rate 1.3% among 340,000; further: on the % scale 0 is the no-effect control and ±100 the full control effect
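Values derive from four-parameter Hill fits of normalized kinetic data: reads at 0 and 10 min following addition of 50 nM substrate to 10 nM Pol beta preincubated 15 min with compound.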
POLH inh = DNA polymerase eta (human) inhibition; recombinant Pol eta, fluorescent DNA replication assay; Potency, µM (series often up to 114 µM), for the others: at the top dose activity change, negative = inhibition, actives largely listed as inhibitors; hit rate 1.2% among 390,000; AID 588591; further: on the % scale 0 is the no-effect control and ±100 the full control effect
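Pol eta at 10 nM preincubated with compounds 15 min at room temperature; reaction started with fluorescent substrate (50 nM final) and read kinetically at 0 and 10 min.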
FEN1 inh = human FEN1 inhibition; hit rate 0.35% among 390,000; Potency, µM (highest dose often 114 µM), for the others: at the top dose activity change, negative = inhibition, usual class: inhibitors; P39748; Recombinant FEN1 flap cleavage, fluorescence, 15 min; further: on the % scale 0 is the no-effect control and ±100 the full control effect; nearly all actives have a fitted effect of over 65% in size
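Concentration–response screening of FEN1 (10 nM): 15 min compound preincubation at room temperature, reaction started with 50 nM substrate and read at 0 and 15 min. Corrected, normalized data were fitted by a four-parameter Hill equation.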
* hit, by the source's call; ? = inconclusive; . = no result given; ! = not confirmed by another sample; [ ] = dose if it differs, or a comment. The call rests on the fitted dose curve; in most records, active means well fitted curve in the direction sought with a large enough effect; inconclusive means small, poorly fitted or top-dose-only effect, or another doubt; inactive means no such curve, though single readings can be large; an effect the other way counts as inactive or inconclusive. Potency means the concentration at half of the fitted maximal effect.

SMILES | POLI inh | WRN helicase inh | POLK inh | POLB inh | POLH inh | FEN1 inh
CN(C)Cc1ccccc1-c1cc(N(C)C)ncn1 | . | . | -5%[60.1 µM] | . | . | .
CCOc1cccc(C2/C(=C(/O)c3ccc4c(c3)CC(C)O4)C(=O)C(=O)N2CCN2CCOCC2)c1 (stereo not given) | -13% | 2% | 4% | -10% | -9% | 7%
Cc1cccc(C(=O)N2CCc3cc(CNC(=O)COc4ccc(Cl)cc4)ccc32)c1 | 21% | . | -3%[60.1 µM] | -27% | -7% | 3%
O=C(c1cc(-c2cccc(Br)c2)nc2ccccc12)N1CCCC1 | ? | -14% | -24% | 22µM* | -17% | -16%
CN(C)c1ccc(CC2C(=O)Nc3ccccc32)cc1 (stereo not given) | 25µM* | -19% | -12% | -5% | -19% | -4%
Cc1ccc(-c2csc(NC(=O)c3ccc(C)o3)n2)cc1 | 13% | -18% | -23% | -29% | -21% | -19%
N#Cc1c(NC(=O)CSc2ncccn2)oc(-c2ccccc2)c1-c1ccccc1 | ? | ? | ? | . | 10µM* | -1%
CC1/C=C/C=C/C=C/C=C/C=C/C=C/C=C/C(OC2OC(C)C(O)C(N)C2O)CC2O[C@@](O)(CC(O)CC(O)C(O)CCC(O)CC(O)CC(=O)OC(C)[C@H](C)C1O)CC(O)C2C(=O)O (stereo not given in full) | . | . | 3.5µM* | . | . | .
Cn1c(Oc2ccccc2)nc2c1c(=O)n(Cc1ccc(Cl)cc1Cl)c(=O)n2C | 22% | . | 12% | 8% | -6% | 4%
NC(C(=O)NC1C(=O)N2C(C(=O)O)=C(Cl)CSC12)c1ccccc1 (stereo not given) | . | . | -16%[60.1 µM] | . | . | .
CCN(CC)S(=O)(=O)c1cccc(C(=O)N/N=C/c2cccc(O)c2O)c1 | 20µM* | ? | -42% | 8% | -5% | -16%
O=C(O)[C@@H](O)[C@@H](O)[C@@H](O)[C@@H](O)C(=O)O (tested in a mixture with another compound) | . | . | -8%[12 µM] | . | . | .
Cc1ccccc1OCC(=O)NCC(=O)N/N=C/c1ccc(Br)o1 | -11% | -25% | -5% | ? | 25µM* | -3%
CCN(c1ccc(OC)cc1)S(=O)(=O)c1nnc(NC(=O)COc2ccc(C)cc2)s1 | -6% | -5% | -16% | 7.9µM* | -2% | 4%
CN(C)S(=O)(=O)N(CC(=O)NCCSCc1ccccc1)c1ccccc1 | ? | -12%[11.6 µM] | ? | 35µM* | ? | -3%
COc1ccc(CNC(=O)CCc2c(C)c3cc4c(C)c(C)oc4cc3oc2=O)cc1 | 13% | . | -6% | 22µM* | -24% | -8%
O=C(NCCO)c1cc([N+](=O)[O-])cc2c1C=Cc1ccccc1O2 | 127% | 1% | -2% | 0% | -6% | 0%
COc1cc(OC)c([N+](=O)[O-])cc1/C=N/NC(=O)c1ccncc1 | ? | -1%[11.6 µM] | -37% | 19% | 32µM* | -5%
COc1ccc(Cn2c(/C=C/c3ccccc3)nc3ccccc32)cc1 | -11% | -8% | -12% | 29% | -1% | -14%
O=C1NC(=Nc2ccccc2Cl)S/C1=C\c1ccc(C(=O)O)cc1 | 0% | -8% | -8% | 24% | ? | -26%
O=C(Nc1ccc2oc(-c3cccc4c(Br)cccc34)nc2c1)c1ccc(F)cc1 | 7% | . | -16% | -3% | -13% | -7%
CCN1CCN(C(=O)/C=C/c2ccc(C(C)C)cc2)CC1 | -12% | -13% | -7% | . | -2% | 11%
O=C(O)CC/C=C\CC[C@H]1[C@@H](N2CCCCC2)[C@@H](O)C[C@@H]1OCc1ccc(-c2ccccc2)cc1 | . | . | -8%[19.4 µM] | . | . | .
COc1ccc(N=C2S/C(=C\c3ccco3)C(=O)N2CC(C)C)cc1 | -3% | 9% | -2% | 79µM* | -10% | -5%
CCCCN(CC)C(=O)c1cc2c(=O)n3ccccc3nc2n1C | -25% | . | -28% | 45µM* | -12% | 0%
SMILES | POLI inh | WRN helicase inh | POLK inh | POLB inh | POLH inh | FEN1 inh
COc1cccc(-c2nc3c(c(SCC(=O)N4CCOCC4)n2)Cc2c(CO)cnc(C)c2O3)c1 | 79µM* | -25% | -38% | -9% | -14% | ?
O=c1c(O[C@@H]2O[C@H](CO)[C@@H](O)[C@H](O)[C@H]2O)c(-c2ccc(O)c(O)c2)oc2cc(O)cc(O)c12 | . | . | . | 1.8µM* | . | .
N[C@@H](C(=O)O)[C@@H](CC(=O)O)c1ccc(Cl)cc1 | . | . | 8%[19.4 µM] | . | . | .
COc1ccc(CCNC(=O)CSc2nnc(-c3ccc(C)cc3)c(-c3ccc(C)cc3)n2)cc1OC | -1% | . | -4%[60.1 µM] | 1% | -11% | -1%
CCOC(=O)C1=C(O)c2ccccc2C(=O)/C1=C\c1ccc(CC)cc1 | ? | 56µM* | -19% | -19% | ? | ?
O=C(c1cnc(N2CCCCC2)c2ccccc12)N1CCN(c2cccc(Cl)c2)CC1 | 14% | . | -7%[60.1 µM] | 0% | -25% | -16%
COC(=O)c1ccc(Cn2cc(/C=C\[N+](=O)[O-])c3ccccc32)o1 | ? | -23% | -14% | 1% | -8% | -20%
CCOC(=O)COc1ccccc1/C=C\[N+](=O)[O-] | -22% | 32µM* | -8% | -1% | -13% | 6%
O=C(O)c1ccc(N2C(=O)/C(=C/C=C/c3ccccc3)SC2=S)cc1 | ? | -7%[57.1 µM] | -3%[60.1 µM] | ? | 50µM* | -7%
CC(C)=CC(=O)OCC(=O)Nc1nc(C)c(Cl)cc1Cl | 2% | -2% | -9% | 21% | 1% | -4%
CCOc1ccc(CCNC(=O)CCn2c(=O)c3cccn3c3ccc(F)cc32)cc1OCC | 1% | . | -7% | 2% | 11% | 9%
CCCCOc1ccc(C(=O)N/N=C/c2ccc(OCCN3CCCCC3)c(OC)c2)cc1 | ? | -2%[11.6 µM] | ? | 16µM* | ? | -6%
CN1CCN(c2cc(N3CCN(C(=O)c4ccco4)CC3)c3c4c(onc24)-c2ccccc2C3=O)CC1 | ? | ? | -45% | -12% | ? | ?
CCCCOc1ccc(S(=O)(=O)NCc2csc(-c3ccc(OC)cc3)n2)cc1 | -5% | . | 0% | 18% | . | -8%
CC(=O)OCC(=O)[C@@]12OC3(CCCC3)OC1CC1C3CCC4=CC(=O)C=C[C@@]4(C)[C@]3(F)C(O)C[C@]12C (stereo not given in full) | . | . | -15%[60.1 µM] | . | . | .
CC(=O)[C@@H]1CC[C@@H]2[C@@H]3C[C@H](C)C4=CC(=O)CC[C@@]4(C)[C@H]3[C@H](O)C[C@]21C | . | . | -8%[19.4 µM] | . | . | .
O=C(/C=C/c1ccccc1Cl)Nc1nc(-c2cccs2)ns1 | 32% | . | -3% | 18% | -18% | -1%
O=C(O)c1ccccc1-n1ncc2c1/C(=C/c1ccc(Cl)cc1)CC2 | . | . | . | 40µM* | . | .
Cc1cc(NC(=O)CSc2nnc(-c3cccc(F)c3)n2N)no1 | 71µM* | -5% | -5% | . | -19% | 20%
Cc1ccc(Cl)cc1NC(=S)N(Cc1ccco1)C(C)c1cccs1 (stereo not given) | 79µM* | -6% | -2% | 8% | -12% | -9%
